From PubChem BioAssay AID1117359 (Southern Research Institute, 2015) come the findings set out here.

Molecules are shown by their SMILES. About 460 (31%) of roughly 1,500 compounds were called active. The list is a sample of the results. Results with a measured potency or affinity are listed apart. A number with no mark means an inactive call.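 The calls were made as follows: active = viability at or below 80% at any tested concentration, marking the compound as toxic; inactive = the rest.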

A short description of the assay: THP-1 cell cytotoxicity, dose response, cytotoxicity control for Vif-APOBEC3G degradation inhibitor project, THP-1 cells (AID 1117359). As to conditions: THP-1 viability, CellTiter-Glo luminescence, 72 h; series mostly up to 40 µM; viability: at the top concentration. In general terms: ATP-based viability assays read luminescence as a measure of living cells.
Usually viability stands for a read-out of living cells in per cent, often relative to untreated cells. `CCOC(=O)c1ccc(CC(=O)c2ccc(O)c(O)c2O)o1`: the “viability” value was 97.4%.
Regarding `O=C(NNC(=O)c1ccccc1F)c1cccc(-n2cccc2)c1`, the “viability” value is 108%.
On to `Cc1ccc(C(=O)NNS(=O)(=O)c2ccc(F)cc2)cc1`, for which the “viability” value was 94.9%.
On the same count and under the same terms, the same measure for `CN(C(=O)c1ccc(OC2CCN(S(=O)(=O)N(C)C)CC2)cc1)C1CCCCC1`: 83.9%.
The same measure, in the same setting: the same measure for `CCOC(=O)Cn1c(=O)c2c(nc3n2CCN3Cc2ccccc2)n(C)c1=O`: 99.8%; for `O=C(Cc1ccc2c(c1)OCCO2)N1CCN(S(=O)(=O)c2cccs2)CC1`: 96%; for `COc1ccc(N2CCC(CNS(=O)(=O)c3cccc(C(F)(F)F)c3)C2)cc1` (stereo not given): 83.1%.
For the molecule `CN(C)/C=N/NC(=O)c1ccccc1Cl`, the “viability” value was 120%.
On to `COC(=O)c1ccc(COc2ccc(/C=N/Nc3cccc(C(=O)O)c3)cc2)cc1`, for which the “viability” value is 96.3%.
On the same count and under the same terms, the same measure for `O=C(Nc1ccc(COc2ccccc2)cc1)Oc1ccccc1N1CCOCC1`: 104%; for `O=c1cc(OCc2ccccc2)cc[nH]1`: 89.6%; for `C[C@H](NC(=O)OCc1ccccc1)C(=O)NNC(=O)[C@H](C)NC(=O)OCc1ccccc1`: 105%.
On to `CCN(CC(=O)Nc1c(F)cccc1F)C(=O)c1cccc(-n2cccc2)c1`, for which the “viability” value is 107%.
On the same count and under the same terms, with `CCCCC1=CC2=C(c3ccco3)C(=O)C(C)(OC(=O)c3ccc(OC)cc3)C(=O)C2=CN1CCCCO` (stereo not given) the figure was 104%; with `CC(=O)Nc1ccc(C=C(C#N)c2ccc(C)cc2)cc1`, 95.3%; with `CCOc1ccc(CCNC(=O)C2CC(C)=CCC2C(=O)O)cc1OCC` (stereo not given), 101%.
Same read-out and setting: the same measure for `CCCCc1cc(=O)oc2cc(OCC(=O)N(CC)CC)c(Cl)cc12`: 86.8%; for `C[C@H](NC(=O)NCc1cccs1)C(=O)O`: 93.5%; for `CSc1cccc(NC(=O)C(C)C)c1`: 92.3%.
Still for that read-out and setting: with `CCOC(=O)c1cc2c(c(CCO)n1)[C@H](CCO)N(S(=O)(=O)C(C)(C)C)C2` the figure was 91.3%; with `Cc1oc(/N=C/c2cccc3ccccc23)c(C#N)c1C`, 90.9%; with `CCN1CCN(Cc2cc(=O)oc3ccc(C)cc23)CC1`, 104%.
Consider `COC(=O)C(Cc1c[nH]c2ccccc12)NC(=O)C(C)C` (stereo not given), for which the “viability” value is 107%.
Still for that read-out and setting: with `Cc1ccc(NC(=O)C(C)Sc2nc3nc(C)cc(C)n3n2)cc1` (stereo not given) the figure was 102%.
In the case of `O=S(=O)(c1ccc2nc(-c3ccco3)c(-c3ccco3)nc2c1)N1CCOCC1`, the result was inactive.
Take `Cc1ccc(CNC(=O)CN(c2cccc([N+](=O)[O-])c2)S(C)(=O)=O)cc1`: the “viability” value is 98.8%.
On the same count and under the same terms, with `CC(NC(=O)C(NS(=O)(=O)c1cccs1)C(C)C)c1ccc(S(N)(=O)=O)cc1` (stereo not given) the figure was 99%.
On the same count and under the same terms, with `Cc1cc(=O)nc2c3ccccc3n(C(C)C(=O)NCCC(C)C)n12` (stereo not given) the figure was 94%; with `Cc1cc(C)cc(N(CCC#N)C(=O)CSc2nc3nc(C)cc(C)n3n2)c1`, 86.5%.
Regarding `Cc1ccc(OCc2ccc(C(=O)NN)o2)cc1C`, the “viability” value is 89.7%.
The same measure, in the same setting: the same measure for `Cc1c(NC(=O)COC(=O)c2ccccc2Cl)c(=O)n(-c2ccccc2)n1C`: 103%; for `NC(=O)c1ccc(NC(=O)CSc2nc3ccccc3c(=O)n2CCCN2CCOCC2)cc1`: 95.7%; for `O=C(NC1CCCCC1)C(c1ccc(Cl)cc1)N(C(=O)c1ccccn1)c1cccnc1` (stereo not given): 102%.
The same measure, in the same setting: with `Cc1ccccc1Cn1cc(NC(=O)c2cc(C3CC3)on2)cn1` the figure was 91.4%; with `O=C(c1cccc(S(=O)(=O)N2CCCC2)c1)N1CCOCC1`, 101%.
On the same count and under the same terms, the same measure for `COc1ccc(NC(=S)N(CCCN2CCCC2)Cc2ccco2)cc1`: 94.6%; for `CCOC(=O)C1(Cc2ccc(OC)cc2)CCN(C(=O)c2cccc3nccnc23)CC1`: 99.2%.
For `CCOc1ccc(-n2c(C)nc(O)c2N=Nc2ccccc2)cc1`, the “viability” value is 94.9%.
On to `COc1cccc(NC(=O)Nc2nnc(N3C(C)CCCC3C)s2)c1` (stereo not given), for which the “viability” value was 93.2%.
Consider `O=C1N=C(N2CCN(c3ccccc3)CC2)S/C1=C\c1ccco1`, for which the “viability” value was 86.3%.
On the same count and under the same terms, with `CCCCn1c(N)c(N(CCOC)C(=O)c2cc(-c3ccco3)nc3ccccc23)c(=O)[nH]c1=O` the figure was 101%.
The same measure, in the same setting: with `C=CCOc1ccc(/C=C2\SC(=S)N(CCC(=O)O)C2=O)cc1` the figure was 108%.
On the same count and under the same terms, the same measure for `CCOc1ccc(/C=C2\SC(=S)N(CCC(=O)O)C2=O)cc1`: 100%.
On to `CN(CCC#N)C(=O)COC(=O)c1c2c(nc3ccccc13)/C(=C\c1ccco1)CC2`, for which the “viability” value is 83%.
As to `COc1ccccc1C(C#N)N1N=C(C)CC1(C)C` (stereo not given), the “viability” value is 107%.
In the case of `CCCN(CC(=O)Nc1ccccc1C)C(=O)COC(=O)c1cnc(C)cn1`, the “viability” value was 105%.
Still for that read-out and setting: the same measure for `O=C(COc1ccccc1C(=O)O)Nc1ccc(SC(F)F)cc1`: 102%; for `COc1ccccc1NC(=O)COC(=O)c1cc2c(s1)CCC2`: 81%; for `CN(C)CCCN(CCCN(C)C)C(=S)Nc1ccc(S(=O)(=O)N2CCOCC2)cc1`: 96.8%.
On the same count and under the same terms, with `CNc1ccc(Br)cc(C(=O)/C=C/c2ccc(OC)cc2)c1=O` the figure was 89%; with `CCNc1ccc(Br)cc(C(=O)/C=C/c2ccc(Cl)cc2)c1=O`, 83.2%.
The same measure, in the same setting: with `COc1ccc(Br)c(C(=O)NC(C)(C)CO)c1` the figure was 97.4%.
`O=C(CCc1ccccc1)NNC(=S)NCCc1ccccc1`: the “viability” value is 82%.
Regarding `O=C1CCCCC1Oc1ccc2ccc(=O)oc2c1` (stereo not given), the “viability” value was 119%.
As for `Cc1ccc(OCCC(=O)OCC(=O)c2ccc3c(c2)NC(=O)CO3)cc1`, the “viability” value was 121%.
Same read-out and setting: the same measure for `Oc1ccc(/C=N/N2CCCCC2)c(O)c1O`: 111%; for `Oc1ccc(/C=N/N2CCOCC2)c(O)c1O`: 90.6%.
For `CN=c1scc(C)n1/N=C/c1ccc(O)c(O)c1O`, the molecule was classed as inactive.
Turning to `CCOC(=O)C1CCCN(C(=O)c2cc(-c3ccco3)nc3ccccc23)C1` (stereo not given), the “viability” value is 91.6%.
On the same count and under the same terms, with `Cc1nn(Cc2ccccc2)c(C)c1/C=N/NC(=O)c1ccccc1O` the figure was 96.5%.
On the same count and under the same terms, with `C=C(C)C(=O)Nc1cccc(C2=NOC3(C2)C[C@@H](C(N)=O)N(C(=O)/C=C/CC)C3)c1` (stereo not given in full) the figure was 101%.
Same read-out and setting: with `O=C1N=C(N2CCOCC2)SC1=Cc1ccco1` the figure was 88.8%; with `O=C(/C=C/c1ccco1)c1cccnc1`, 101%; with `COc1cc(-n2cnnn2)ccc1S(=O)(=O)N1CCOCC1`, 106%.
As for `O=[N+]([O-])c1ccc(Cl)c(S(=O)(=O)Nc2cccc(S(=O)(=O)NC3=NCCC3)c2)c1`, the “viability” value is 116%.
`CN1CCN(/C=C(\C#N)S(=O)(=O)c2ccc(Cl)cc2)CC1`: the “viability” value is 95.5%.
Still for that read-out and setting: with `CC(C)(C)NC(=O)/C(=C/c1ccco1)c1ccccc1` the figure was 106%.
Same read-out and setting: the same measure for `COc1ccc(CN2CCSCC2)cc1C`: 90.2%; for `COc1ccc(C(=O)CSc2nnc3n2CCCN3C(=O)Nc2ccccc2)cc1`: 91%; for `CCC1=NN2C(=N)/C(=C\c3cccn3-c3cccc(Cl)c3)C(=O)N=C2S1`: 92.3%.
The same measure, in the same setting: the same measure for `O=C(Nn1cnnc1)c1cc(-c2cccc(Br)c2)nc2ccccc12`: 101%; for `CC(C)Cn1c(SCC(=O)Nc2cccnc2Cl)nnc1-c1ccco1`: 99.8%.
As to `CC(CNc1ccccc1O)C(=O)O` (stereo not given), the “viability” value is 90.3%.
On the same count and under the same terms, the same measure for `C=CCc1cc(Cl)ccc1OC(=O)Nc1cccc(Cl)c1`: 86.7%.
Same read-out and setting: with `[O-]/[N+](=C\C=C\c1ccccc1)c1ccccc1` the figure was 95.6%; with `O=C(COC(=O)C12CC3CC(CC(Br)(C3)C1)C2)Nc1ccc2[nH]c(=O)[nH]c2c1`, 87.7%.
In the case of `Cc1cccc(NC(=O)CSc2nnc(CCC(=O)Nc3ccc(C)c(Cl)c3)n2C)c1`, the “viability” value is 99.7%.
Still for that read-out and setting: the same measure for `N=C1C=CC=C2C1=NC1(CCCCC1)N2O`: 91.8%; for `CC(=O)c1ccc(N2C(=NC(=O)C3CCCO3)SC3CS(=O)(=O)CC32)cc1` (stereo not given): 102%.
On the same count and under the same terms, the same measure for `C[C@@H]1NC(=O)[C@H](CCC(N)=O)NC(=O)c2cc([N+](=O)[O-])cc(I)c2NCCC[C@@H](C(N)=O)NC1=O`: 97%; for `Cn1cc(CN2CCN(CCO)CC2)c(-c2ccc(Oc3ccccc3)cc2)n1`: 89.5%; for `O=C(CSc1nnc(Cc2ccc(Cl)cc2)o1)Nc1ccccc1`: 101%.
Still for that read-out and setting: with `COc1cccc(CNCC(=O)Nc2ccc(N3CCOCC3)cc2)c1` the figure was 105%; with `COc1ccccc1N1C(=O)CC(Nc2ccc(N3CCOCC3)cc2)C1=O` (stereo not given), 113%; with `O=C(CC1C(=O)NCCN1Cc1ccc(F)cc1)NCCN1CCCc2ccccc21` (stereo not given), 93.5%.
For `CCc1cccc(NC(=O)CCS(=O)(=O)c2ccc(Br)cc2)c1`, the “viability” value was 87.2%.
In the case of `O=C(CSc1nccc(=O)[nH]1)Nc1ccc2c(c1)OCCO2`, the “viability” value was 103%.
Still for that read-out and setting: with `COc1ccc(NC(=O)C2CCCNC2)cc1OCC(C)C` (stereo not given) the figure was 96%; with `Cc1cc(/C=C2\SC(=S)NC2=O)c(C)n1-c1ccccc1`, 106%; with `Cc1c(C)n(C(=O)CSc2nc3ccccc3[nH]2)c2ccccc12`, 102%.
Still for that read-out and setting: the same measure for `COc1ccc(C(=O)NC2CC3CCCC(C2)N3CC(C)C)cc1` (stereo not given): 108%; for `Cc1ccc(NC(=O)CSc2nnc([C@H](C)NC(=O)OC(C)(C)C)o2)c(C)c1`: 86.8%.
Same read-out and setting: with `CCOc1cc(C(C(=O)NCC2CCCO2)N(C(=O)Cn2nnc3ccccc32)c2cccc(OC)c2)ccc1O` (stereo not given) the figure was 98.6%.
Consider `COc1cc(/C=C2/C(=O)N(c3ccc(Br)cc3)N=C2C)cc(OC)c1OC`, for which the “viability” value was 92.3%.
On the same count and under the same terms, the same measure for `O=C1NCC(O)=C1C=NC12CC3CC(CC(C3)C1)C2`: 97.2%; for `CCN(CC)C(=O)CN1C(=O)C2(NC(=O)c3ccccc3N2)c2ccccc21` (stereo not given): 93.6%; for `CCc1cc2c(=O)n(-c3ccc(C)cc3)cnc2s1`: 89.1%.
On the same count and under the same terms, the same measure for `CC(=O)NC1=NC(=O)/C(=C/c2cc(C)n(-c3cccc(C(=O)O)c3)c2C)S1`: 92.4%; for `O=C1NC(c2cccc(Br)c2)=N/C1=C\c1ccco1`: 88.8%; for `Nc1ccccc1NC1=CC(=O)CC(c2ccco2)C1` (stereo not given): 102%.
On the same count and under the same terms, with `O=C1CC(c2ccco2)CC(O)=C1C=Nc1cc(Cl)ccc1Cl` (stereo not given) the figure was 86.1%; with `O=C1CCC/C(=N\NC(=O)c2ccc(COc3cccc4cccnc34)cc2)C1`, 89.2%; with `O=C(NN(C(=O)c1ccccc1)c1ccccc1)c1ccccc1`, 105%.
Turning to `Oc1ccc(/C=N/N2CCCCC2)c(O)c1`, the “viability” value was 89.5%.
For the molecule `S=c1[nH]nc(C2CC2)n1Cc1ccco1`, the “viability” value was 110%.
Same read-out and setting: the same measure for `CCC(C)[C@H](NC(=O)Nc1ccccc1F)C(=O)OC` (stereo not given in full): 87%.
Same read-out and setting: with `Cc1nc2ccccc2n2c(O)c(CC(=O)O)cc12` the figure was 102%; with `O=S(=O)(O)c1cc(Cl)cc(N=Nc2ccc(O)cc2O)c1O`, 112%; with `Cc1nc2ccc(NS(=O)(=O)c3ccc(F)cc3F)cc2s1`, 83.6%.
Same read-out and setting: with `CC(C)CN(C(=O)CN1CCN(c2ccc(O)cc2)CC1)c1c(N)n(CC(C)C)c(=O)[nH]c1=O` the figure was 90.8%.
